Drawing on ChEMBL document CHEMBL1157539, “Thousands of chemical starting points for antimalarial lead identification” (Nature, 2010), this text covers Inhibition for 22 compounds.

Holding throughout (type): functional
Experiment [1] has as its system Plasmodium falciparum. In words: GSK_TCMDC: Inhibition of Plasmodium falciparum 3D7 in whole red blood cells, using parasite LDH activity as an index of growth. Test compounds present at 2uM.
For experiment [2], the system named is Plasmodium falciparum. In words: GSK_TCMDC: Inhibition of Plasmodium falciparum Dd2 in whole red blood cells, using parasite LDH activity as an index of growth. Test compounds present at 2uM.
The test system of the next experiment is HepG2. Nature of the experiment: GSK_TCMDC: Percent inhibition of human HepG2 cell line. Test compounds present at 10uM.

Molecules are shown by their SMILES.

Turning to `Cc1ccc(CNC(=O)c2cnc(N3CCN(c4ccncc4)CC3)c(Cl)c2)cc1.O=C(O)C(F)(F)F`, the Inhibition (usually the percentage by which the read-out fell short of the control) in the experiment with Plasmodium falciparum [1] amounted to 92%; in the experiment with Plasmodium falciparum [2], 6%; in the experiment with HepG2, 27%.
For the compound `Cl.N=C(N)Nc1nccc(NCc2ccccc2)n1`, the Inhibition in the experiment with Plasmodium falciparum [1] was determined as 88%; with Plasmodium falciparum [2], 48%; in the experiment on HepG2, 95%.
With `COc1cc2nc(NCCc3ccccc3)nc(NCc3cc(C)no3)c2cc1OC`, the Inhibition in the experiment on Plasmodium falciparum [1] was 99%; in the experiment with Plasmodium falciparum [2], 100%; in the experiment with HepG2 it was 5%.
For `Cc1cccc2nc(-c3cccc(-c4ccc(CN5CCN(CCO)CC5)cc4)c3)[nH]c12.O=C(O)C(F)(F)F`, the Inhibition in the experiment with Plasmodium falciparum [1] was determined as 100%; with Plasmodium falciparum [2] it was 63%; in the experiment on HepG2, 12%.
As for `Oc1ccc2[nH]cc(C3CCN(CCCCCCCCCN4CCC(c5c[nH]c6ccc(O)cc56)CC4)CC3)c2c1`, the Inhibition worked out at 100% in the experiment with Plasmodium falciparum [1], 2% in the experiment with Plasmodium falciparum [2] and 22% in the experiment on HepG2.
With `CCOc1ccc(-c2nonc2NC(=O)c2cccc(Cl)c2)cc1OCC`, the results for the Inhibition in the experiment on Plasmodium falciparum [1], in the experiment on Plasmodium falciparum [2] and in the experiment with HepG2 were 100%, 99% and 0%, respectively.
The like results for `CCCN(CCCCNC(=O)c1ccc(-c2cccnc2)cc1)C1CCc2c(O)cccc2C1.Cl` (stereo unspecified) were, in that order, 87%, 16% and 0%.
`O=C(Nc1ccc(F)c(C(F)(F)F)c1)NC1CCN(CCCCCNC(=O)C2CC2c2ccc(Cl)c(Cl)c2)CC1` (stereo unspecified): the values for the Inhibition in the experiment with Plasmodium falciparum [1], in the experiment on Plasmodium falciparum [2] and with HepG2 were 100%, 16% and 96%, respectively.
For `COC(=O)c1sc2ccccc2c1NC(=O)c1ccc(C)c(C)c1`, the Inhibition with Plasmodium falciparum [1] is on record as 88%; in the experiment on Plasmodium falciparum [2], 48%; with HepG2, 4%.
On to `NC(=O)C1CCN(Cc2cccc(-c3ccc(-c4nc5cc(C(F)(F)F)ccc5[nH]4)cc3)c2)CC1.O=C(O)C(F)(F)F`, for which the Inhibition was 100% with Plasmodium falciparum [1], 94% in the experiment on Plasmodium falciparum [2] and 7% in the experiment on HepG2.
For the compound `CS(=O)(=O)c1ccc2c(c1)CCN(CCC1CCC(NC(=O)c3cc4cccc(Br)c4[nH]3)CC1)CC2` (stereo unspecified), the Inhibition with Plasmodium falciparum [1] is 92%; in the experiment on Plasmodium falciparum [2], 7%; in the experiment with HepG2, 27%.
For `O=C(Nc1ccc(F)c(Cl)c1)NC1CCN(c2ccnc3cc(Cl)ccc23)C1.O=C(O)C(F)(F)F` (stereo unspecified), the Inhibition in the experiment on Plasmodium falciparum [1] is given as 100%; in the experiment with Plasmodium falciparum [2], 74%; in the experiment with HepG2, 37%.
The like results for `CCCCCCCc1c(C)nc2cccc(OC)c2c1O` were, in that order, 95%, 47% and 43%.
Regarding `COc1ccc(CCNc2nc(SCc3ccccc3Cl)nc3ccccc23)cc1OC`, the Inhibition in the experiment with Plasmodium falciparum [1] came out at 94%; with Plasmodium falciparum [2] it was 2%; in the experiment on HepG2 it was 27%.
With `CC(CN(C)C)C(=O)Nc1ccc(-c2cccc(-c3nc4cc(C(F)(F)F)ccc4[nH]3)c2)cc1` (stereo unspecified), the Inhibition in the experiment with Plasmodium falciparum [1] came out at 100%; in the experiment with Plasmodium falciparum [2], 85%; with HepG2, 30%.
Consider `COc1ccc(NC(=O)[C@H](CC(C)C)Nc2cc(C)nc(Nc3ccccc3)n2)cc1.O=C(O)C(F)(F)F`, for which the figures for the Inhibition in the experiment with Plasmodium falciparum [1], in the experiment on Plasmodium falciparum [2] and in the experiment with HepG2 were 100%, 92% and 25%, respectively.
For `COc1cccc(CN2CCCC(CCC(=O)Nc3ccc(C(F)(F)F)cc3)C2)c1O` (stereo unspecified), the Inhibition was determined as 98% in the experiment with Plasmodium falciparum [1], 97% in the experiment with Plasmodium falciparum [2] and 15% in the experiment on HepG2.
As for `CN(Cc1ccc(NC(=O)NC2CCN(C(=O)/C=C/c3ccc(Cl)c(Cl)c3)CC2)cc1)C1CCOCC1`, the figures for the Inhibition in the experiment on Plasmodium falciparum [1], in the experiment on Plasmodium falciparum [2] and in the experiment with HepG2 were 96%, 14% and 9%, respectively.
For `Fc1ccc2[nH]c(-c3cccc(-c4ccc(CN5CCN(c6ccncc6)CC5)cc4)c3)nc2c1.O=C(O)C(F)(F)F`, the figures for the Inhibition with Plasmodium falciparum [1], in the experiment with Plasmodium falciparum [2] and in the experiment on HepG2 were 100%, 67% and 39%, respectively.
Turning to `COc1ccc(NC(=O)Nc2ccc(-c3ccccc3)cc2)cc1Cn1nc(Cl)c(N2CCCNCC2)cc1=O.O=C(O)C(F)(F)F`, the Inhibition in the experiment with Plasmodium falciparum [1] turned out to be 100%; with Plasmodium falciparum [2], 84%; with HepG2, 18%.
As for `Cc1cc(N[C@@H](Cc2ccccc2)C(=O)NCc2cccs2)nc(NCC2CCCCC2)n1.O=C(O)C(F)(F)F`, the Inhibition in the experiment with Plasmodium falciparum [1] was found to be 100%; in the experiment on Plasmodium falciparum [2] it was 92%; with HepG2, 0%.
Turning to `Cc1cccc(C(=O)NCCCN2CCC(NC(=O)/C=C/c3ccc(Cl)c(Cl)c3)CC2)c1.O=C(O)C(F)(F)F`, the Inhibition turned out to be 98% in the experiment with Plasmodium falciparum [1], 23% in the experiment on Plasmodium falciparum [2] and 39% in the experiment with HepG2.
